The full data set covers some 8,800 targets. This sample favours those with a hit. About 0.5% of all pairs of compound and target were hits. Unmarked numbers belong to inactive results.

Sequence of UniProt P12931 (P12931 whole entry, looked up): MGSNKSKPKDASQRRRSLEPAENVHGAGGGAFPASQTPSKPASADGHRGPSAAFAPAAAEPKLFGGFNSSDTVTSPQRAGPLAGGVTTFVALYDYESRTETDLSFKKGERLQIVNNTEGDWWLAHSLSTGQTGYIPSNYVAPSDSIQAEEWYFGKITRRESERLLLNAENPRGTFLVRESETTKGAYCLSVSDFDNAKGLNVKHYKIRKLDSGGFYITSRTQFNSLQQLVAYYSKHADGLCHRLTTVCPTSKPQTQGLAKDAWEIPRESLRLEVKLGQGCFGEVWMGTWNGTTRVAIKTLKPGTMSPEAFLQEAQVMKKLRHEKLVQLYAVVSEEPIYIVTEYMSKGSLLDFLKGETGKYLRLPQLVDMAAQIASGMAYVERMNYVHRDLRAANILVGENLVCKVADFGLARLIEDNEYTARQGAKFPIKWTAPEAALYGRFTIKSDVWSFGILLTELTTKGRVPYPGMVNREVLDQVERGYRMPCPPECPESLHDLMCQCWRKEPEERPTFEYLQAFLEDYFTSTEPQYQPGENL
Sequence of UniProt Q53T94 (Q53T94 whole entry, looked up): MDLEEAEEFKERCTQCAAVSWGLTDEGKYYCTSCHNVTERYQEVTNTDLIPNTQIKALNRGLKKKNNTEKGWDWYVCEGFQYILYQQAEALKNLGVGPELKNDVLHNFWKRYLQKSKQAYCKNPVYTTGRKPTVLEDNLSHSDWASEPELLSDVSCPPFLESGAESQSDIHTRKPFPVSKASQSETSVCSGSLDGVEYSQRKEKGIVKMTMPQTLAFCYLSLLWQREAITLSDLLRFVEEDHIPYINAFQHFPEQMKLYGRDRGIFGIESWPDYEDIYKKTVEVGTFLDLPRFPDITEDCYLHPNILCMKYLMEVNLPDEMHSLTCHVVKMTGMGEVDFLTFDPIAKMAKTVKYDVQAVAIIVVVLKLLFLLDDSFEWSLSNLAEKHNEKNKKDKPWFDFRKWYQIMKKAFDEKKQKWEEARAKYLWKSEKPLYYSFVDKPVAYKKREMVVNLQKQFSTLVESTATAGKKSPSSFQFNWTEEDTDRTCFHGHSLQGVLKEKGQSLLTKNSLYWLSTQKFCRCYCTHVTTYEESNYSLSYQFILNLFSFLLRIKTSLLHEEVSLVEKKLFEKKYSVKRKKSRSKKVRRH
Sequence of UniProt Q9NZ72 (Q9NZ72 whole entry, looked up): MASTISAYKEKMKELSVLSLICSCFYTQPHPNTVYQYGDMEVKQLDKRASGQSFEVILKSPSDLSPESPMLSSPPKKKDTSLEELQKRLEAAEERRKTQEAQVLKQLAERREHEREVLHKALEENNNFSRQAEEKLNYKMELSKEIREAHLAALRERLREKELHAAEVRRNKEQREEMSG
Sequence of UniProt Q15544 (Q15544 whole entry, looked up): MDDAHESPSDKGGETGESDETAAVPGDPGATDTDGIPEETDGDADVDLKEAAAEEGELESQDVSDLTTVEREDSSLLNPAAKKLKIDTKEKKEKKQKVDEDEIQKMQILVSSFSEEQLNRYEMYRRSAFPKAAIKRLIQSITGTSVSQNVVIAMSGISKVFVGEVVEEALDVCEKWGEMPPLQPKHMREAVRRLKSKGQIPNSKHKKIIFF
Sequence of UniProt P51532 (P51532 whole entry, looked up): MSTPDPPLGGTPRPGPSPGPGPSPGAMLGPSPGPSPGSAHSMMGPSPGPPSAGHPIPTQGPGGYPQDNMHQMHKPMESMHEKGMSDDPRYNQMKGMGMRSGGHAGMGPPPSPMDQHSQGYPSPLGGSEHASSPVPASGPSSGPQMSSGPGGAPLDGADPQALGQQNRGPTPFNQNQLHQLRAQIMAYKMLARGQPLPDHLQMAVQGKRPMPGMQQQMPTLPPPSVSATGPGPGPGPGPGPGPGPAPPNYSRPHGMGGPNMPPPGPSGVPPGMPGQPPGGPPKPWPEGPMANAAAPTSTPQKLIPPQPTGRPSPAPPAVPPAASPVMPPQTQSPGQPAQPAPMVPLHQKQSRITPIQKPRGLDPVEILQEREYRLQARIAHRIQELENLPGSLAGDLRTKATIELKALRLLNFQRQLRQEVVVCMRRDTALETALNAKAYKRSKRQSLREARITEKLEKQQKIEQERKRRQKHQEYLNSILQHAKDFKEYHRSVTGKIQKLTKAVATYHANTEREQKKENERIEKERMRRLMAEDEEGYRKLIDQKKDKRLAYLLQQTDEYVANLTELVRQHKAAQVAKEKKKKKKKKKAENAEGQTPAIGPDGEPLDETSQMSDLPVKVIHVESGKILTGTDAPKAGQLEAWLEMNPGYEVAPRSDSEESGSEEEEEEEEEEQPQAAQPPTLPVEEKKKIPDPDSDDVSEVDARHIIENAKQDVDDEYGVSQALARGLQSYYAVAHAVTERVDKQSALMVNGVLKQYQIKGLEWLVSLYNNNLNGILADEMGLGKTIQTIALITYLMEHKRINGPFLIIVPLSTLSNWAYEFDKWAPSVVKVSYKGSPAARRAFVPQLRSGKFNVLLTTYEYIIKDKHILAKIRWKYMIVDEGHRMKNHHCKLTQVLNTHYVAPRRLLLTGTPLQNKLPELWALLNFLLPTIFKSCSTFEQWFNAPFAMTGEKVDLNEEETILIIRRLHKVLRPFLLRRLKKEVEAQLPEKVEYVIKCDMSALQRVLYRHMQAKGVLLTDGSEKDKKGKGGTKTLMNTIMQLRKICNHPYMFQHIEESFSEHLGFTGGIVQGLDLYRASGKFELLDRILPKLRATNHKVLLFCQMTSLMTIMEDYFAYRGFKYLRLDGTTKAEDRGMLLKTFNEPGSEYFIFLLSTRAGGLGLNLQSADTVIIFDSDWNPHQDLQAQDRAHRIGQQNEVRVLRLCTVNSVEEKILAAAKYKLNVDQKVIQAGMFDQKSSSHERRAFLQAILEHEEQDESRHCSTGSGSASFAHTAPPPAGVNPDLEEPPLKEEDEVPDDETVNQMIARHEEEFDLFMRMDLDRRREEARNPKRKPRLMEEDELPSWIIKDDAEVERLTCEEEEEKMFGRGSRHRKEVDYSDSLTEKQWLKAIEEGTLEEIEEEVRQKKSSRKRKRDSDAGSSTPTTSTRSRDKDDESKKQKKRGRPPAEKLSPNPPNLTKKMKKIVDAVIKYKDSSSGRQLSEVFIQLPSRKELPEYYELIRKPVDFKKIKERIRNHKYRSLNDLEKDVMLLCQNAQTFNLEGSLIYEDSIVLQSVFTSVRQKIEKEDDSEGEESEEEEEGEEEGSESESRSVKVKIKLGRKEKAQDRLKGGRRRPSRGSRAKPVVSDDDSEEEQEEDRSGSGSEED
Sequence of UniProt B2RUZ4 (B2RUZ4 whole entry, looked up): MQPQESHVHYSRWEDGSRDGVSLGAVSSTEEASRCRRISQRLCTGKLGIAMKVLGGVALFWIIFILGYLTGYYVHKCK
Sequence of UniProt Q15527 (Q15527 whole entry, looked up): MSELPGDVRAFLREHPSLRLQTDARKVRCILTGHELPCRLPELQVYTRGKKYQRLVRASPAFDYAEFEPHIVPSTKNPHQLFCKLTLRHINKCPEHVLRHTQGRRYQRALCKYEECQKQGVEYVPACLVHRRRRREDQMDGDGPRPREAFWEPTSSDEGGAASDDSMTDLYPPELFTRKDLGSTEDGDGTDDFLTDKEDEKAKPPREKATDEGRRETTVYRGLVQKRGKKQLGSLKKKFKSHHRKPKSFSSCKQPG
Sequence of UniProt Q8NDV3 (Q8NDV3 whole entry, looked up): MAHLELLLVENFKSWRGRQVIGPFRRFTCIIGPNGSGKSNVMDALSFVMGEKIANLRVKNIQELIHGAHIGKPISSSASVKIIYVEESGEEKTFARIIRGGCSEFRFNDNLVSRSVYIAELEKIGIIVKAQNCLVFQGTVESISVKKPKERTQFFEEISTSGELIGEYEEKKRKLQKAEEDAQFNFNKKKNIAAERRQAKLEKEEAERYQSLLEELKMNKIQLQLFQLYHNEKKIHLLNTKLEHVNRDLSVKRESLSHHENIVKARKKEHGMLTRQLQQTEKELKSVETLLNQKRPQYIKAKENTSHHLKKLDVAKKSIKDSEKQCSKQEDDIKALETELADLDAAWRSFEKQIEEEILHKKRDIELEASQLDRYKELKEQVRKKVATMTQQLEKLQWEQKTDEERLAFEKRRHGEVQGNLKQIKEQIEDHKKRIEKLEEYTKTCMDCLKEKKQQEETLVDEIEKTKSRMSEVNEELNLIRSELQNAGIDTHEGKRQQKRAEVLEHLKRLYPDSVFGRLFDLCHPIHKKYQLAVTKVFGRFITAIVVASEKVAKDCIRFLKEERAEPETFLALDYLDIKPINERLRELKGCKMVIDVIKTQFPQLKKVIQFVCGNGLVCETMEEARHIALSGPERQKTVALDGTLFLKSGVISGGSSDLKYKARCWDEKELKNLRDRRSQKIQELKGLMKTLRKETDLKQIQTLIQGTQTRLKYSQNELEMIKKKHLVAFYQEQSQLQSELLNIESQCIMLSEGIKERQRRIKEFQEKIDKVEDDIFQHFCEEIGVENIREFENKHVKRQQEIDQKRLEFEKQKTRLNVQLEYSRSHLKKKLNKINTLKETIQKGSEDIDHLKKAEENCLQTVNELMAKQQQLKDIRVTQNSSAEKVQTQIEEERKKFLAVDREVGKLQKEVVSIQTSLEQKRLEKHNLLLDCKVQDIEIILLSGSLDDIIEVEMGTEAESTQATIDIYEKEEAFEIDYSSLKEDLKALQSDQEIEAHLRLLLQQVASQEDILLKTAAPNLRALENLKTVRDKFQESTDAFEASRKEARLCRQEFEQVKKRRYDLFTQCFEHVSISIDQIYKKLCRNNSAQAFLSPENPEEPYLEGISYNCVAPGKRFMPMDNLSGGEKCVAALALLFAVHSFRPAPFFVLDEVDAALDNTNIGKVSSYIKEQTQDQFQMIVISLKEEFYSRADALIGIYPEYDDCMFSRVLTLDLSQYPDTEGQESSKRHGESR
Sequence of UniProt Q15506 (Q15506 whole entry, looked up): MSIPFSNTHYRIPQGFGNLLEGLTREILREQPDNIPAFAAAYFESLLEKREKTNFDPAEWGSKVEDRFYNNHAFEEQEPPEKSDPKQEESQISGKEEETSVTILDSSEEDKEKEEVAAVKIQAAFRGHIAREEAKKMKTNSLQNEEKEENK

Compound in one test: CNc1nc(-c2ccc3c(N)n[nH]c3c2)cc(N2C[C@@H](C(=O)NC3CCCCC3)CC[C@H]2C)n1
The test can be described thus: log2 fold change, soluble protein after heating vs DMSO (PISA); higher = thermal stabilisation; K562 lysate, 10 uM; active = over 0.2 and 3.5 SD of the protein, either way, in both replicates (recomputed). The gist of the method:
(§1)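 Soluble protein was defined as the supernatant remaining after 21,000xg for 90 min, following pooling of heated aliquots and adjustment to 0.5% NP-40 at 4°C. Before that, crude K562 extract at 1 mg/mL protein in PBS pH 7.4 with 1 mM MgCl2 was treated with 10 μM compound for 30 min and heated for 3 min across 48°C-58°C. Quantification used TMTpro 16plex LC-MS/MS with channel sums equalised, and values are log-two fold changes in thermal stability relative to solvent controls from duplicates.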
For SMARCA4 isoform 4 (UniProt P51532), the log2 fold change was 0.024.
Same read-out and setting: as for TAF1B (UniProt Q53T94), the figure is 0.614; as for SNRPD2 (UniProt K7EJB5), 0.054; as for STK3 isoform 2 (UniProt Q13188), 0.015.
On the same count and under the same terms, the result for SMPD2 (UniProt O60906) reads -0.034; that for STK26 isoform 3 (UniProt Q9P289), 0.058; that for SLC12A6 isoform 2 (UniProt Q9UHW9), -0.008.
Regarding SZT2 (UniProt Q5T011), the log2 fold change was 0.109.
On to SURF2 (UniProt Q15527), for which the log2 fold change is 0.013.
Same read-out and setting: as for SMYD3 (UniProt Q9H7B4), the figure is 0.028; as for STK17B (UniProt O94768), 0.642; as for TAOK2 (UniProt Q9UL54), -0.015.
The same measure, in the same setting: as for SHB (UniProt Q15464), the figure is 0.067.
Same read-out and setting: as for STMN3 (UniProt Q9NZ72), the figure is 0.029.
SPA17 (UniProt Q15506): the log2 fold change is 0.038.
For the target SIX5 (UniProt Q8N196), the log2 fold change is 0.043.
On the same count and under the same terms, as for SMC1B isoform 3 (UniProt Q8NDV3), the figure is 0.028; as for SNAPC2 (UniProt Q13487), -0.175.
The same measure, in the same setting: the result for TAF11 (UniProt Q15544) reads 0.137.
Still for that read-out and setting: as for SRC isoform 2 (UniProt P12931), the figure is -0.031.
As to STK38L (UniProt Q9Y2H1), the log2 fold change was 0.06.

Compound in the next test: COC(=O)N[C@@H](C)CNc1nccc(-c2cn(C(C)C)nc2-c2cc(Cl)cc(NS(C)(=O)=O)c2F)n1 [encorafenib]
The test is described as above. The procedure, abridged:
as §1
For SMARCA4 isoform 4 (UniProt P51532), the log2 fold change is -0.315.
Regarding TAF1B (UniProt Q53T94), the log2 fold change was 0.073.
Still for that read-out and setting: as for SNRPD2 (UniProt K7EJB5), the figure is -0.069; as for STK3 isoform 2 (UniProt Q13188), -0.046.
The same measure, in the same setting: the result for SMPD2 (UniProt O60906) reads 0.09; that for STK26 isoform 3 (UniProt Q9P289), 0.034; that for TARDBP (UniProt K7EN94), 0.224.
Still for that read-out and setting: the result for SLC41A1 (UniProt Q8IVJ1) reads 0.071; that for SLC22A18 (UniProt Q96BI1), 0.009; that for SLC12A6 isoform 2 (UniProt Q9UHW9), 0.031.
Turning to SIN3B (UniProt O75182), the log2 fold change is 0.12.
Regarding SZT2 (UniProt Q5T011), the log2 fold change is -0.011.
The same measure, in the same setting: the result for SURF2 (UniProt Q15527) reads -0.001.
Same read-out and setting: the result for SMIM1 (UniProt B2RUZ4) reads 0.226; that for SMYD3 (UniProt Q9H7B4), 0.022.
For TAOK2 (UniProt Q9UL54), the log2 fold change is -0.033.
The same measure, in the same setting: the result for STMN3 (UniProt Q9NZ72) reads -0.015; that for SPA17 (UniProt Q15506), -0.007; that for SMC1B isoform 3 (UniProt Q8NDV3), 0.039.
On to TAF11 (UniProt Q15544), for which the log2 fold change is -0.155.
Same read-out and setting: as for SRC isoform 2 (UniProt P12931), the figure is -0.171.
Regarding STK38L (UniProt Q9Y2H1), the log2 fold change is -0.036.

Compound in a further test: COC(=O)[C@H](CCSC)NC(=O)C1=C(C=C(C=C1)NC[C@H](CS)N)C2=CC=CC=C2
The description is as above. The gist of the method: as §1
As to SMARCA4 isoform 4 (UniProt P51532), the log2 fold change was 0.04.
Still for that read-out and setting: the result for TAF1B (UniProt Q53T94) reads -0.13; that for SNRPD2 (UniProt K7EJB5), 0.047; that for STK3 isoform 2 (UniProt Q13188), -0.068.
On to SMPD2 (UniProt O60906), for which the log2 fold change was -0.22.
The same measure, in the same setting: as for STK26 isoform 3 (UniProt Q9P289), the figure is 0.001; as for TARDBP (UniProt K7EN94), 0.04.
In the case of SLC41A1 (UniProt Q8IVJ1), the log2 fold change is -0.031.
Regarding SLC22A18 (UniProt Q96BI1), the log2 fold change was -0.013.
Take SLC12A6 isoform 2 (UniProt Q9UHW9): the log2 fold change is 0.075.
On the same count and under the same terms, the result for SIN3B (UniProt O75182) reads 0.272.
On the same count and under the same terms, the result for SZT2 (UniProt Q5T011) reads -0.105; that for SURF2 (UniProt Q15527), -0.319 (active); that for SMIM1 (UniProt B2RUZ4), -0.07.
On the same count and under the same terms, the result for SMYD3 (UniProt Q9H7B4) reads 0.071.
On to TAOK2 (UniProt Q9UL54), for which the log2 fold change was 0.055.
With STMN3 (UniProt Q9NZ72), the log2 fold change was -0.021.
Same read-out and setting: as for SPA17 (UniProt Q15506), the figure is -0.032; as for SMC1B isoform 3 (UniProt Q8NDV3), -0.03.
Still for that read-out and setting: the result for TAF11 (UniProt Q15544) reads 0.398 (active); that for SRC isoform 2 (UniProt P12931), 0.399; that for STK38L (UniProt Q9Y2H1), 0.193.

Compound in another test: COc1cc(Nc2ncc3c(n2)-c2ccc(Cl)cc2C(c2c(F)cccc2OC)=NC3)ccc1C(=O)O [alisertib]
Described as above. The gist of the method:
as §1
On to SMARCA4 isoform 4 (UniProt P51532), for which the log2 fold change is -0.046.
The same measure, in the same setting: the result for TAF1B (UniProt Q53T94) reads -0.177; that for SNRPD2 (UniProt K7EJB5), 0.103; that for SLCO4A1 (UniProt Q96BD0), -0.041.
On the same count and under the same terms, the result for SLC41A1 (UniProt Q8IVJ1) reads 0.024; that for SIN3B (UniProt O75182), -0.064.
Still for that read-out and setting: as for TAOK2 isoform 2 (UniProt Q9UL54), the figure is -0.046.
As for SZT2 (UniProt Q5T011), the log2 fold change was -0.193.
On to SURF2 (UniProt Q15527), for which the log2 fold change was -0.005.
Still for that read-out and setting: as for SMIM1 (UniProt B2RUZ4), the figure is -0.149; as for SMYD3 (UniProt Q9H7B4), -0.044.
The same measure, in the same setting: as for STK17B (UniProt O94768), the figure is 0.066.
On the same count and under the same terms, as for TAOK2 (UniProt Q9UL54), the figure is 0.02; as for STMN3 (UniProt Q9NZ72), -0.082; as for SIX5 (UniProt Q8N196), 0.023.
SMC1B isoform 3 (UniProt Q8NDV3): the log2 fold change was 0.027.
Same read-out and setting: as for SNAPC2 (UniProt Q13487), the figure is 0.014; as for TAF11 (UniProt Q15544), -0.053.
With STAU1 isoform 3 (UniProt O95793), the log2 fold change was -0.068.
Same read-out and setting: the result for SNIP1 (UniProt Q8TAD8) reads -0.024; that for STK38L (UniProt Q9Y2H1), 0.06.
Same read-out and setting: as for STK17A (UniProt Q9UEE5), the figure is -0.291.

The values are drawn from the supplement of paper PMC10849652.
